Test results: PubChem BioAssay (Tox21)
Records with an inconclusive call do not appear. Activity calls are given as the source filed them. Unless noted, the call rests on the fitted dose curve.

What was measured:
[1] = qHTS assay to identify small molecule agonists of the vitamin D receptor (VDR) signaling pathway - cell viability counter screen (AID 743224; active means well fitted curve in the direction sought with a large enough effect in the repeat runs; an effect the other way counts as inactive or inconclusive; further: series mostly up to about 63 µM; nearly all actives have a fitted effect of over 50% in size)
Procedure, shortened: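 Cells: VDR-bla, 2,000/well, settled 4 h. Treatment: compounds in DMSO, 16 h, 37C/5% CO2. Readout: CellTiter-Glo luminescence after 30 min RT.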

[2] = qHTS assay to identify small molecule antagonists of the vitamin D receptor (VDR) signaling pathway - cell viability counter screen (AID 743225; active means well fitted curve in the direction sought with a large enough effect in the repeat runs; an effect the other way counts as inactive or inconclusive; further: nearly all actives have a fitted effect of over 50% in size)
Procedure, shortened: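 Cytotoxicity toward the VDR-bla HEK 293T line was scored by ATP-based CellTiter-Glo luminescence, read in the wells already used for the beta-lactamase readout after 16 h compound treatment under 3 nM 1-alpha,25-dihydroxyvitamin D3 stimulation.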

[3] = qHTS assay to identify small molecule agonists of the NFkB signaling pathway (AID 1159509; active means well fitted curve in the direction sought with a large enough effect in the signal ratio in the repeat runs, not every such curve was filed as active; the % refers to the signal ratio; further: series mostly up to about 61 µM)
Procedure, shortened: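 Readout: FRET fluorescence, 405 nm excitation, 460/530 nm emission; beta-lactamase expression disrupts FRET. Cells: ME-180 stably carrying NF-kB-driven bla reporter. Compound exposure 5 hr, 37 C, 5% CO2.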

[4] = qHTS assay to identify small molecule agonists of the NFkB signaling pathway - cell viability counter screen (AID 1159515); further: series mostly up to about 61 µM; nearly all actives have a fitted effect of over 55% in size
Procedure, shortened: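 Cells are seeded (2,000 NFkB-bla ME-180 per well), rested overnight, and dosed with DMSO-dissolved compounds for 5 hr at 37 C. Viability is then read by CellTiter-Glo luminescence after 30 min at room temperature.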

[5] = qHTS assay to identify small molecule agonists of the endoplasmic reticulum stress response signaling pathway (AID 1159516; active means well fitted activation curve with a large enough effect in the signal ratio in the repeat runs, not every such curve was filed as active; the % refers to the signal ratio)
Procedure, shortened: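 Cells are seeded at 1,500 per well and incubated overnight. Compounds in DMSO are added for 5 hr at 37 C, then beta-lactamase FRET substrate for 2 hr at room temperature, and fluorescence at 460 and 530 nm is measured.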

[6] = qHTS assay to identify small molecule agonists of the endoplasmic reticulum stress response signaling pathway - cell viability counter screen (AID 1159517);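 further: HeLa cells carrying an ER stress response element beta-lactamase reporter; series mostly up to about 61 µM; nearly all actives have a fitted effect of over 50% in size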
Procedure, shortened: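 Cytotoxicity of test compounds toward ESRE-bla HeLa cells was assessed after 5 hr exposure. The luminescent CellTiter-Glo signal was measured 30 min after reagent addition.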

[7] = qHTS assay to identify small molecule antagonists of the retinoid-related orphan receptor gamma (ROR-gamma) signaling pathway - cell viability counter screen (AID 1159520; active means well fitted curve in the direction sought with a large enough effect in the repeat runs; an effect the other way counts as inactive or inconclusive; further: nearly all actives have a fitted effect of over 50% in size)
Procedure, shortened: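 Tet-on ROR gamma CHO cells (1,000/well) were plated 4 hr, given compounds in DMSO for 2 hr at 37 C, then induced with 1 uM final doxycycline for 16 hr. Viability was read as ATP by CellTiter-Glo luminescence after 30 min.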

[8] = biological target: Nuclear receptor ROR-gamma (Homo sapiens) (UniProt P51449); assay: qHTS assay to identify small molecule antagonists of the retinoid-related orphan receptor gamma (ROR-gamma) signaling pathway (AID 1159521; active means well fitted curve in the direction sought with a large enough effect in the repeat runs; an effect the other way counts as inactive or inconclusive)
Procedure, shortened: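 Readout: ONE-Glo luciferase luminescence, 30 min at room temperature. System: Tet-on RORγ CHO, RORE-LUC. Sequence: compound 2 h, doxycycline 1 uM final, 16 h at 37 C.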

[9] = qHTS assay to identify small molecule agonists of the AP-1 signaling pathway - cell viability counter screen (AID 1159525); further: nearly all actives have a fitted effect of over 55% in size
Procedure, shortened: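 Each titration point was normalised to DMSO and tetra n-octyl ammonium bromide controls. The read was Cell Titer Glo luminescence after 30 min at RT, following 5 h compound exposure of ME-180 AP-1-bla cells at 37 °C.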

[10] = qHTS assay to identify small molecule agonists of the AP-1 signaling pathway (AID 1159526)

Measured: Potency

CC(Cc1ccccc1)(NC(=O)CN)c1ccccc1 (stereo not drawn)
not listed: [10]
inactive: all other assays above

Nc1ccc(F)cc1F
not listed: [1]
inactive: all other assays above

Nc1ccc(-c2ccc(F)cc2)cc1
inactive: all assays above

C=CCCC
inactive: all assays above

Cc1c(N=C=O)cccc1N=C=O
not listed: [8]
inactive: all other assays above

CS(C)=O
not listed: [1]
inactive: all other assays above

CC(C)=CCCC(C)C=O (stereo not drawn)
inactive: all assays above

CC(=O)Nc1ccn(C2COC(COC(=O)c3ccccc3)O2)c(=O)n1 (stereo not drawn)
inactive: all assays above

CC(C)CC(C)(C)C
not listed: [1]
inactive: all other assays above

Cc1ccc(S(=O)(=O)NC(=O)NC2CCCC2)cc1
not listed: [10]
inactive: all other assays above

Cc1cc(N)n(-c2ccccc2)n1
inactive: all assays above

CCC(C(=O)O)c1ccc(N2Cc3ccccc3C2=O)cc1 (stereo not drawn)
not listed: [8]
inactive: all other assays above

COc1ccc(/C=C/c2cc(OC)cc(=O)o2)cc1
not listed: [8]
inactive: all other assays above

CC(C)CCCCCOC(=O)CS
not listed: [7]
inactive: all other assays above

CCCCOc1ccc(N)cc1
not listed: [7] | [8]
inactive: all other assays above

O=C(Nc1ccc2c(c1)Cc1ccccc1-2)C(F)(F)F
not listed: [8]
inactive: all other assays above
